Among the data in PMC12136788 are binding signal values, retold here.

In all, about 24,000 sequences were measured (“enrichment r”: median about 0.99, highest 2% from about 3.7 on). Shown is part of a subset that was picked to be rich in the highest values.

T1: UNK ZnF1-3 (human, UniProt Q9C0B0 31-174)
T1 sequence: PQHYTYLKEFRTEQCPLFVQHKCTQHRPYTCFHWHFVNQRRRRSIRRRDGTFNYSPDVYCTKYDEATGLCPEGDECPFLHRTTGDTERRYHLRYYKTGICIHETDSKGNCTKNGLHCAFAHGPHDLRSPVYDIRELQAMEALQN

B1: chr7:140404665:140404666:+_ENSG00000090266_ENST00000247866|hu_hu|hu_hu_hu_mus_False|8_88 (ssRNA)
RNA: GGGAGUUCUACAGUCCGACGAUCUGCUCCUACUCGUCCAGAGAGUUUACACCUUCAGUCCUCGUCAUCAGGAGGGAUUCCCAGUUCUUCAUCUGUCCACUGUGAAGGAUCUGGAUAUGAAAAGUGACCCAGCACCUCAUCCGACAACAGAGGAUUGAGCAUCA
B2: chr18:67804014:67804015:+_ENSMUSG00000024537_ENSMUST00000025418|mus_mus|motif|central (ssRNA)
RNA: GGGAGUUCUACAGUCCGACGAUCGCAAUCAGUAUAGAAAUAACCAAUCUUACACAUGUUCAGUGUAGAAAUAAUCAGAUCGGUUGCAAGCUGGCCAACAUUUCCAACGGAUACUGCUGGCAUCAGGAGUGUAAAGUUCGUUAGCAACAGAGGAUUGAGCAUCA
B3: chr4:140556289:140556290:+_ENSMUSG00000036622_ENSMUST00000037055|mus_mus|mus_mus_mus_hu_False|48_48 (ssRNA)
RNA: GGGAGUUCUACAGUCCGACGAUCGAUGGAGCUCACCAGGCCCCCUUUUGCCGUGCAGAACCCUGUGCGGGUCACCACUGCCAGGACACGGGGUCCCACAUAGGCCCGGGCCUGCAAGAUGAGGGUCCCGCAGAAGAGUGUGUGCAACAGAGGAUUGAGCAUCA
B4: 134094901_134095021_423_5pUTR_ENSG00000151502_ENST00000281187|human|control|control (ssRNA)
RNA: GGGAGUUCUACAGUCCGACGAUCCUCAUCGCACCGCCGGGCCGGGCGGGUCUCGGUAAGGACCGCUCCCUCGCACCGGGGCGCGGGCUGCCCUAGGUAAAGAAGGCCAGAGGGCCCGAUGCGCGAGCGCGCUCGGCCGCCGCGCAACAGAGGAUUGAGCAUCA
B5: chr14:63765801:63765802:-_ENSMUSG00000021273_ENSMUST00000054963|mus_mus|motif|central (ssRNA)
RNA: GGGAGUUCUACAGUCCGACGAUCCUGCUUGGUUUUGCUUGAUGAUGGGUCUGAGUUGGGGAUCCGGUGAUAAAUCUCUUCGGUGUACUGGUAUAUGAUAGCUUUGACGGCAGGCAUGUUGGUGGCAUCCAUCAUGAGGGUGACCAACAGAGGAUUGAGCAUCA
B6: 46153067_46153187_242_5pUTR_ENSG00000159596_ENST00000372025|human|control|control (ssRNA)
RNA: GGGAGUUCUACAGUCCGACGAUCGAUAAAACUGAAGACAUGUAGUAGGAGAUCUCAGGGGCCCACGCCGGCCAGUCCCUCCAAUCCUCCGGAUUCUAGGUAGUCUAGCUUCCUGGUUGCCAGCCAUUACACGGUUUAGCUUUCCAACAGAGGAUUGAGCAUCA
B7: chr7:54825262:54825263:-_ENSG00000132432_ENST00000352861|hu_hu|hu_hu_hu_mus_False|48_58 (ssRNA)
RNA: GGGAGUUCUACAGUCCGACGAUCCUGCCGGCUGGGCUCCACAAACUGCAUUACCUGAUCCAUGUUUGUUGGAUGGCACACCUAAAAUGCCAGGGACCGUAGCUCAGGAGAGAACCGAGCCCAACGGAACCGGAAGCUGGCAACCAACAGAGGAUUGAGCAUCA
B8: chr2:48026839:48026840:+_ENSG00000116062_ENST00000540021|hu_hu|hu_hu_hu_mus_False|1_48 (ssRNA)
RNA: GGGAGUUCUACAGUCCGACGAUCAUAGUGAGCCACUAGCGUCCUAAAUCUGGAACAGUGGCGGUCAUCCGAAAACUGGCCGAUGAAAAACUUUCCCAGUGAAGUGUCCACAAAGCAAACACCAUACACACGAGUGUGGCCAGACAACAGAGGAUUGAGCAUCA
B9: 133975328_133975448_5492_3pUTR_ENSG00000205060_ENST00000378509|human|control|control (ssRNA)
RNA: GGGAGUUCUACAGUCCGACGAUCUCUCCCAUUCCAGCUUGGUACACACUGAACACAUUUGAGGCUUAUGACUGGUUCUUUUACUUACAAAUAUUGUUUAGACACAUUUUCAAAUGUCACACCAAUCAAUAAUAAUAAGGAAUGCAACAGAGGAUUGAGCAUCA
B10: 243667512_243667632_2619_3pUTR_ENSG00000117020_ENST00000366539|human|control|control (ssRNA)
RNA: GGGAGUUCUACAGUCCGACGAUCUUCUCAUCACUAAAAAAUAAAUACUACUGCAAUAUAAACAAAAUCAUAAAAGGACAUUCAAAGUUUCAACAUCUGAGAAAAAGCUAAUUCACGUAGAACUGAAAGUAAAAAAUUAAAUAACAACAGAGGAUUGAGCAUCA
B11: chr1:109605286:109605287:-_ENSG00000197780_ENST00000461096|hu_mus|hu_hu_hu_mus_True|88_108 (ssRNA)
RNA: GGGAGUUCUACAGUCCGACGAUCAAGAACAAUAACAACAUUCAGUAUACUUAAAUCAUGCAAUUAUCCUUAUUAUAAGCUAAGCAGAAUAAUAAUUUAAUACCGUAAGUGAACUACACACAAAGCCUGAACCGCGAAAAUGGUCAACAGAGGAUUGAGCAUCA
B12: chr5:135513207:135513208:+_ENSG00000113658_ENST00000545279|hu_hu|FALSE|FALSE (ssRNA)
RNA: GGGAGUUCUACAGUCCGACGAUCAAUGUAAGCUCACAGUAUCUGUACUCAAAGUUUCUCUAAAAUUAAAACAAGUCCACUAACAAUAUAAUUGAAAAGAAUACUUCUGCAUUAUGAAACAGAAGAUAUGGGGUUCAGAGGGGACAACAGAGGAUUGAGCAUCA
B13: chr10:115881139:115881140:-_ENSG00000165813_ENST00000369287|hu_hu|FALSE|FALSE (ssRNA)
RNA: GGGAGUUCUACAGUCCGACGAUCAUAAAAAUAUUUUCACCAGGGUAGCAUAUAUAACAACAUUUACAUUAUUAAGGAUUCUAUUUUUUUCUUUUACUGAUAAAUCUUGGUUUAAAUUUGCAUGUAACAAUUUUUAGAAAAUAACAACAGAGGAUUGAGCAUCA
B14: 120959283_120959403_3001_3pUTR_ENSG00000154114_ENST00000422003|human|control|control (ssRNA)
RNA: GGGAGUUCUACAGUCCGACGAUCUGAAGAAUUUACAAGUCACCUAAAAAUUUCAUAAAAAAAUUAAAUUUGUAGGAGGGGUAGAAUUAUGUAACAAAGGUCAAAAGGUCAAAUGCAAUCAGAUAAUAACUGCAUUCUUUGAAACAACAGAGGAUUGAGCAUCA
B15: 62642993_62643113_3073_3pUTR_ENSMUSG00000032244_ENSMUST00000034775|mouse|control|control (ssRNA)
RNA: GGGAGUUCUACAGUCCGACGAUCCAUAUGUGUCCUCAUUCCUUUUCAUCUUACACCUAAUUAGGGAGACACCAAUGCCCUAUGGAAAGGCAGUUUCCAAUUUUUAAAGAUACAACACACAAGGACAGGGCUAGAAAAGGACGACAACAGAGGAUUGAGCAUCA
B16: chr8:42881778:42881779:+_ENSG00000168172_ENST00000307602|hu_hu|FALSE|FALSE (ssRNA)
RNA: GGGAGUUCUACAGUCCGACGAUCCUGAAGUUAGGGGCAAUCUGCAGGUUUGUGUUUCAGGAGGCAGGCAAACCAAAGGUAAGAACAUCUUCUGAUUAACUGUAAGAUGGGAUAAUUUUUAUGAAUACAACUUCAGAAAGCAUCCAACAGAGGAUUGAGCAUCA
B17: 58873449_58873569_2464_3pUTR_ENSMUSG00000025092_ENSMUST00000066285|mouse|control|control (ssRNA)
RNA: GGGAGUUCUACAGUCCGACGAUCAUCCAAGAUCAUUUUAAAAGACCUCCAAUGAAUGUUUCCCCCACCCUACCCUGCCCCCGGCACAGAGUGGGCGUCCUAAGCCUUCCCUUUCAGAGCCCUCUUCCAAGCAGGCUGCACCCACAACAGAGGAUUGAGCAUCA
B18: chr11:21040623:21040624:+_ENSMUSG00000020134_ENSMUST00000093290|mus_mus|motif|central (ssRNA)
RNA: GGGAGUUCUACAGUCCGACGAUCAAUGUGCACGGUGCUAGGCUUCACCCCAUUUGCCUUAGGUCUUUUAAACAAAGCAAACCGGCUUUUCCUCCUUCCUCUAUCACCGUUUGGGAGAGAUCCAUUAUAUCCUAAGACAAUGAGCAACAGAGGAUUGAGCAUCA
B19: chr7:75932113:75932114:+_ENSG00000106211_ENST00000248553|hu_hu|hu_hu_hu_mus_False|8_18 (ssRNA)
RNA: GGGAGUUCUACAGUCCGACGAUCCUGCGACCACUCAUCGGGCAACCGGGGCACCCCGAAAGCUUGAUCGAAGAGGCGGCUGUGUGCAGGGUACCAGUCCCGGAAUGGUUCCCAGCUGCCCCGCAGGAGCGAGAAGGAGGGCACCAACAGAGGAUUGAGCAUCA
B20: 171752885_171753005_485_CDS_ENSG00000010165_ENST00000361735|human|control|control (ssRNA)
RNA: GGGAGUUCUACAGUCCGACGAUCGGUGGCAUUACAUUCCUUCAUUUGCUUGAUGACAACCUCACUGAUGUCGAUGUUCACUAUAUCCCGAUAGCCCACAUCAUACAGUUGCUCACUCAGUUCUGAGUUGCCACACCCAAUCACCAACAGAGGAUUGAGCAUCA
B21: 59346998_59352246_650_CDS_ENSG00000215114_ENST00000399598|human|control|control (ssRNA)
RNA: GGGAGUUCUACAGUCCGACGAUCAUCCAAAUUCACUUGGCCACCAUGAACAAGGCGCUGAAGCUCCAGGGGAAUCUCUCCUCUCUUAACAGACUCCAGAAAUUGAGCAUUUGUUGGUUCAUUGUAAGGUCUCAAUUCUCCAUCCAACAGAGGAUUGAGCAUCA
B22: 244175_244709_261_3pUTR_ENSG00000185627_ENST00000382671|human|control|control (ssRNA)
RNA: GGGAGUUCUACAGUCCGACGAUCUUACACAGGAUCACUGCCUCAUCACUACUUUUCACCUUCUCACGAGUCUUUUCCAGAAAAGUAAGAGCCACAUUAGGAUCAGUCAUCUGUCUAACUACAUGAAGAAUGAUUUCCACGAGGCAACAGAGGAUUGAGCAUCA

This test has as its target T1, UNK ZnF1-3. The experiment in a line: nsRBNS (natural sequence RNA bind-n-seq); RBNS binding buffer (assumed for nsRBNS): 25 mM Tris pH 7.5, 150 mM KCl, 3 mM MgCl2, 0.01% Triton X-100, 500 ug/ml BSA, 20 U/ml SUPERase-In, 4 C; UNK is unkempt and MSI1 is Musashi-1; names of the RNAs are library labels; protein concentration not given here; high values mean tight binding.
Turning to B1, the binding signal came out at 1.36 enrichment R. B2: the binding signal turned out to be 0.794 enrichment R. Under B3 stands 0.98 enrichment R; under B4, 0.289 enrichment R.

Molecule B5 gave a binding signal of 1.69 enrichment R.

Regarding B6, the binding signal worked out at 0.934 enrichment R. Under B7 stands 1.16 enrichment R. Next, B8: 1.03 enrichment R; B9: 1.3 enrichment R; B10: 5.18 enrichment R.

Take B11: the binding signal came out at 0.813 enrichment R. Next, B12: 1.67 enrichment R; B13: 3.75 enrichment R. Under B14 stands 4.1 enrichment R. B15: the binding signal amounted to 1.66 enrichment R. Next, B16: 3.56 enrichment R. Under B17 stands 5.4 enrichment R; under B18, 0.75 enrichment R. Under B19 stands 1.07 enrichment R; under B20, 0.654 enrichment R.

The molecule B21 registered a binding signal of 1.23 enrichment R. Under B22 stands 1.47 enrichment R.
